Experimental data taken from PubChem BioAssay (EPA / NIEHS).
Active and inactive are the calls of the source. How the source made its calls: active means hit-call score of the fitted dose curve at least 0.9, where 1 is the maximum; inactive means score below 0.9.

The compounds below were run on Ezrin (EZR), EZR (gene 7430) (assay: LTEA_HepaRG_EZR: Life Technologies and Expression Analysis (LTEA) Assay for Ezrin (EZR) using HepaRG (AID 2283491)). Conditions: mRNA level, 48 h; actives raise or lower the signal.
Method in brief: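 EZR transcript levels came from Fluidigm qRT-PCR and were normalized to three housekeeping genes after 48 h chemical exposure of HepaRG cells. Dosing used an 8-point half-log series with a 100 uM top concentration in 0.5% DMSO, tested in duplicate; both directions were fitted versus vehicle.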
`O=C1O[C@H]([C@H](O)CO)C(O)=C1O` was tested, and the outcome was “inactive”.
In the case of `CCC(C)N(C)C(=O)c1cc2ccccc2c(-c2ccccc2Cl)n1` (stereo not drawn), the outcome is reported as “inactive”.
`OCC(O)CO` was tested, and the outcome was “inactive”.
For `CCCCc1nc2cccnc2n1Cc1ccc(-c2ccccc2-c2nnn[nH]2)cc1`, the outcome was “inactive”.
`O=C(O)CC(O)(CC(=O)O)C(=O)O` was tested, and the outcome was “inactive”.
In the case of `O=Cc1ccccc1C=O`, the outcome is reported as “inactive”.
For `CC1(C)C(=O)NC(=O)N1CO`, the outcome was “inactive”.
In the case of `CCCC[C@H]1CN(CC2CCOCC2)C(=O)OC12CCN(C1(C)CCN(C(=O)c3c(C)ncnc3C)CC1)CC2`, the outcome is reported as “inactive”.
`C#CC(O)C(CC)CCCC` (stereo not drawn) was tested, and the outcome was “inactive”.
With `Cc1ccc(C(C)(C)C)c(O)c1` the outcome was “inactive”.

What follows are compounds tested on Cytochrome P450 3A7 (Homo sapiens) (UniProt P24462) (assay: LTEA_HepaRG_CYP3A7: Life Technologies and Expression Analysis (LTEA) Assay for CYP3A7 using HepaRG (AID 2283492)). Conditions: mRNA level, 48 h; actives raise or lower the signal.
Chain of Cytochrome P450 3A7 (Homo sapiens) (P24462 whole entry, looked up): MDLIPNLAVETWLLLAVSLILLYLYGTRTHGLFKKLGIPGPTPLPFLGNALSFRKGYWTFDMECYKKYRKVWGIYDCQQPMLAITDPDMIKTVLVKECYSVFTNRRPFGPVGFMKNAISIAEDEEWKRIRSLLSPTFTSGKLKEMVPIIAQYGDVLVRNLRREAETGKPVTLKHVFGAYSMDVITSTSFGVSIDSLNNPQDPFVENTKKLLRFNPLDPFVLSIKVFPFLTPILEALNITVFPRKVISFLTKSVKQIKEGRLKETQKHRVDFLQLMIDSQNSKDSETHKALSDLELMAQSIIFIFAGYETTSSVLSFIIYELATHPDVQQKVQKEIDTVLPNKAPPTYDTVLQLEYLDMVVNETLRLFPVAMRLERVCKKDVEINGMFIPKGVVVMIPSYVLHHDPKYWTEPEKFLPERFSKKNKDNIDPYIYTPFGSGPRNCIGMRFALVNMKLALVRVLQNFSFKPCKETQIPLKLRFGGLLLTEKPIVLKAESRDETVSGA
Method in brief: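 CYP3A7 transcript measured by qRT-PCR (ACTB, GAPDH, POLR2A normalization) after 48 h chemical exposure of HepaRG cells in duplicate. Eight half-log concentrations, maximum 100 uM, 0.5% DMSO vehicle; bidirectional curve fitting against DMSO baseline.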
`COC(=O)CCCC(=O)OC` was tested, and the outcome was “inactive”.
`O=C(O)CN(CC(=O)O)CC(=O)O` was tested, and the outcome was “inactive”.
In the case of `CCc1nc(N)nc(N)c1-c1ccc(Cl)cc1`, the outcome is reported as “inactive”.
`CC(C)c1cccc(C(C)C)c1NC(=O)NS(=O)(=O)c1cc(C(C)(C)O)co1` was tested, and the outcome was “inactive”.
With `Oc1ccc(O)cc1` the outcome was “inactive”.
In the case of `NC=O`, the outcome is reported as “inactive”.
For `CC(=O)S[C@H](C(=O)N[C@H]1Cc2ccccc2[C@H]2CCC[C@@H](C(=O)O)N2C1=O)C(C)C`, the outcome was “inactive”.
`CC(=O)CC(c1ccccc1)c1c(O)c2ccccc2oc1=O` (stereo not drawn) was tested, and the AC50 was 34.7 µM (active).
For `NCCOCCOCCN`, the outcome was “inactive”.
For `O=C(O)c1[nH]n(-c2ccc(S(=O)(=O)O)cc2)c(=O)c1N=Nc1ccc(S(=O)(=O)O)cc1`, the outcome was “inactive”.
In the case of `CCc1cc(C2=C(C(=O)O)N(c3ccccc3C(F)(F)F)S(=O)(=O)c3ccccc32)cc2c1OCO2`, the AC50 is reported as 0.645 µM (active).
In the case of `CCCCCCCCCC[N+](C)(C)[O-]`, the outcome is reported as “inactive”.
`CN(C)CCCN1c2ccccc2Sc2ccc(Cl)cc21` was tested, and the outcome was “inactive”.
